Test results published in PubChem BioAssay (EPA / NIEHS).
Calls of active or inactive are those of the source. The calls were made as follows: active = hit-call score of the fitted dose curve at least 0.9, where 1 is the maximum; inactive = score below 0.9.

Experiment: ATG_TAL_CIS: Attagene CIS-FACTORIAL HepG2 Assay for human TAL Basal Promoter (AID 2282966);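 also: background control endpoint measuring basal TAL promoter reporter mRNA not a specific factor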
Details: HepG2 Attagene cis-factorial TAL promoter reporter; actives raise or lower the signal
Method in brief: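 Fluorescence of labelled reporter cDNA fragments, resolved by capillary electrophoresis, gave the readout. Human HepG2 liver cells carried transiently transfected cis-element reporter units and were treated for 24 hours; activity was fitted bidirectionally against DMSO.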

Row | SMILES | outcome | AC50
1 | OCCO | inactive | –
2 | CCCCCCCCCC(=O)O | inactive | –
3 | CN1C(=O)CC[C@H]1c1cccnc1 | inactive | –
4 | CN(C)c1ccc(C(=C2C=CC(=[N+](C)C)C=C2)c2ccc(N(C)C)cc2)cc1 | inactive | –
5 | Cc1cc(F)ccc1-c1cc(N2CC[C@@H](O)[C@H]2CO)ncc1N(C)C(=O)C(C)(C)c1cc(C(F)(F)F)cc(C(F)(F)F)c1 | inactive | –
6 | CCO[Si](CCCNC(N)=O)(OCC)OCC | inactive | –
7 | Cc1oc2c(NC(=O)c3c(Cl)cccc3Cl)cccc2c1C(C)(C)O | – | 33.1 µM (active)
8 | O=C=NCCCCCCN=C=O | inactive | –
9 | C[C@]12CC[C@@H]3c4ccc(O)cc4CC[C@H]3[C@@H]1CCC2=O | inactive | –
10 | O=c1ccc2ccccc2o1 | inactive | –
11 | COc1cccc([C@H](O)C2CCN(CCc3ccc(F)cc3)CC2)c1OC | inactive | –
12 | Cc1ncc(CO)c(CO)c1O | inactive | –
13 | COc1ccc2cc(S(=O)(=O)N[C@H](CC(=O)N[C@H](Cc3ccc(CN4[C@H](C)CCC[C@@H]4C)cc3)C(=O)N(C)C(C)C)c3ccc4c(c3)OCO4)ccc2c1 | inactive | –
14 | O=C(Nc1ccc(Cl)cc1)Nc1ccc(Cl)c(Cl)c1 | inactive | –
15 | Cc1ccc2oc(CN(Cc3ccccc3)C(=O)Nc3c(F)cc(F)cc3F)c(-c3ccc(Cl)cc3)c2c1 | inactive | –
16 | CCN(Cc1cccnc1)C(=O)c1cccc(Cl)c1[C@]1(C)C(=O)N(Cc2ccc(OC)cc2OC)c2ccc(Cl)cc21 | inactive | –
17 | O=C1c2ccccc2C(=O)N1CCc1noc(-c2ccc(CN3CCCCCC3)s2)n1 | inactive | –
18 | Oc1ccccc1 | inactive | –
19 | CC1(C)NC(=O)N(c2ccc([N+](=O)[O-])c(C(F)(F)F)c2)C1=O | inactive | –
